Source: article PMC12136788
Whole data set: some 24,000 sequences, median “enrichment r” near 0.99, cut for the highest 2% near 3.7. A selection follows.

T1: UNK ZnF1-3 (human, UniProt Q9C0B0 31-174)
T1 sequence: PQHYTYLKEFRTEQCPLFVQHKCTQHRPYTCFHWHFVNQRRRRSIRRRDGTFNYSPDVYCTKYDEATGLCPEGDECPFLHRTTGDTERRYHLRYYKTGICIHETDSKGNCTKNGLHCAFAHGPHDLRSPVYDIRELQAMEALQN

B1: chr7:7679991:7679992:-_ENSG00000106399_ENST00000396682|hu_hu|hu_hu_hu_mus_False|18_58 (ssRNA)
RNA: GGGAGUUCUACAGUCCGACGAUCUGGGAUGAAUCUUUUCCAGCUUCCCCACGAAGCACACGGGCCGGUCGAUAUACUGAGCUAGCAUGCUGGCGUUGACGCGCGCUUUGGGGAGCUCCAUCAUGUCCUCCAUGAUUCUGCCGCCAACAGAGGAUUGAGCAUCA
B2: chrX:20248820:20248821:+_ENSMUSG00000001924_ENSMUST00000001989|mus_mus|mus_mus_mus_hu_True|48_58 (ssRNA)
RNA: GGGAGUUCUACAGUCCGACGAUCGGCGAAGUCCGUCACCACAAAGUCAGGUUCUGCCAGUGAGGCCACCAAGGAUUUAAAACUAAUCUUUUUCGGUACUUUGACCUGACUGACGAUGCCUCCACGGAUGUAGUCGGAGAAGUUCAACAGAGGAUUGAGCAUCA
B3: chr9:95013113:95013114:-_ENSG00000196305_ENST00000443024|hu_hu|hu_hu_hu_mus_False|78_78 (ssRNA)
RNA: GGGAGUUCUACAGUCCGACGAUCCUCAGUCAGAAAGGGCGUGUAAGGGGCCAUCAGUCUGCAAAGAGAAAGCAGGACACUGAACAGUGUCUCCAGAGCCAUGACACAGUCUUCCACCCCACUCUCACCCUUUAACCUCCUCCUCAACAGAGGAUUGAGCAUCA
B4: chr16:45382771:45382772:-_ENSMUSG00000022661_ENSMUST00000163230|mus_mus|mus_mus_mus_hu_True|48_88 (ssRNA)
RNA: GGGAGUUCUACAGUCCGACGAUCCUGGGUCAUGUUAUAAGACAAAUGGAUAGGGAGGGCAUGCUUCUCAAAAAAUGUGAGCUAUUGACUAAGACUAACAAUAUUUAUCUAGCUAUAAAAAUAAGUUAAAUGAAUAAGUUAAGACAACAGAGGAUUGAGCAUCA
B5: chrX:148369326:148369327:+_ENSMUSG00000025261_ENSMUST00000112622|mus_hu|FALSE|FALSE (ssRNA)
RNA: GGGAGUUCUACAGUCCGACGAUCCUUGUCUCGCAUUGAAUCAUUAGCUGUGCACAUCAACACAUUCCAAGCACAAAUUAAGAAAUGCAAACAGAACAAAAAAAUAUAUAUAUAUAUAAUUUUUUCCCCUAUCCAAAGGUUUCACAACAGAGGAUUGAGCAUCA
B6: 52112337_52131274_754_3pUTR_ENSMUSG00000022637_ENSMUST00000114471|mouse|control|control (ssRNA)
RNA: GGGAGUUCUACAGUCCGACGAUCAUCAAUGGUUGACUUCAGAGCCAUUGCUUCCAGGCCAGAGCUGAUCUGAUGGACCUCAUGCAGGCACUGUCUGAAGACUUUCCAUGGUACAAUAGUUUUGUCUCCAAAAAACUUCCUCCACAACAGAGGAUUGAGCAUCA
B7: chr18:56819859:56819860:+_ENSG00000166562_ENST00000588875|hu_mus|FALSE|FALSE (ssRNA)
RNA: GGGAGUUCUACAGUCCGACGAUCAACCUUGAUUACUCUGUGAACUAUCGGAAUGUCUCUUCCUUCAACCUUAAAAACAACUAUUUCACCAGCUCUGAUGGGGUCCUCCCGGAAAUUCGUGAGGAACAGCAGAUCUCCUCUGUGCAACAGAGGAUUGAGCAUCA
B8: 224577001_224577121_2655_3pUTR_ENSG00000162923_ENST00000295024|human|control|control (ssRNA)
RNA: GGGAGUUCUACAGUCCGACGAUCCGGGCAAGGCUAGAAUCCAUGAACCAAGCUGCAAAGAUCUCAAGCUAAAUAAGGCGGAAAGAUUUGGAGAAACAAAAGAAGGAAAUUCUUUCCUAUCCAAUGUAUACUCUUCAGACUAAUCAACAGAGGAUUGAGCAUCA
B9: chr2:62099399:62099400:-_ENSG00000115484_ENST00000544079|hu_hu|FALSE|FALSE (ssRNA)
RNA: GGGAGUUCUACAGUCCGACGAUCGUAGGAUUCCAUACCACUCAGUGUUCGUGAAUAUUCAGUUAAUCGUAGGGCCAACUCUAUUUCUGGAGCACCACCUCCUGCAAUAAGAGCCCUCUUCUUCACUAAACAACGAAUAACACACAACAGAGGAUUGAGCAUCA
B10: chr13:30086970:30086971:-_ENSG00000139514_ENST00000380752|hu_mus|FALSE|FALSE (ssRNA)
RNA: GGGAGUUCUACAGUCCGACGAUCAGGCCCUGUGUAGGCUGGGGAAGUGUGCUACCACUAGGCUACACGCCUGUCCAGCCCCACUAACUCUUCCAUUCUCAAGAAUCUUCCAAAGCAGAGGAAAGACAGGGCCAUCAGUCUACCCAACAGAGGAUUGAGCAUCA
B11: 101904251_101904371_108_5pUTR_ENSMUSG00000058655_ENSMUST00000169681|mouse|control|control (ssRNA)
RNA: GGGAGUUCUACAGUCCGACGAUCGGAGAGAGAACGCAAAGGACCCGGAUGAGGCAGUCACGUGAUUAUAGCGGGCGCGACGGGCUUGGAGACGUGAAACCAGGAGGGGGCGGGGAGCCGAGGACGGAGGCAGAAGGCGGGGCGCAACAGAGGAUUGAGCAUCA
B12: 125499526_125499646_756_3pUTR_ENSMUSG00000091337_ENSMUST00000164756|mouse|control|control (ssRNA)
RNA: GGGAGUUCUACAGUCCGACGAUCCUGUGAGACCAAAGAGGAACGAUUUGGUCUUUUUCUCCUCGCGAUUCUCAGGUUUAACACUCCUCCUUCCUCGAUUCUCCUUUUCCACAAUGCAUGGUCAUUCACUGUCCCGUCUUCUAUCAACAGAGGAUUGAGCAUCA
B13: 19967392_19969057_911_3pUTR_ENSMUSG00000002428_ENSMUST00000002502|mouse|control|control (ssRNA)
RNA: GGGAGUUCUACAGUCCGACGAUCUCCCAGAAUGGUGGUAGUUCUUUACUGUUCUCUCGUGCGAUCAUCCAAGCUAGAGCUUGUUUUUGGUGUGGAAGCAACGGUGUUUCAAUAGCCUCAGCUGGUUCCAUUUCAACAGUUCUACAACAGAGGAUUGAGCAUCA
B14: chrX:21990627:21990628:+_ENSG00000102172_ENST00000404933|hu_hu|FALSE|FALSE (ssRNA)
RNA: GGGAGUUCUACAGUCCGACGAUCCACCCGCCCAGUACUGUCCUGACUCAAUUCUUUCAUUCUUUCCUCUACUUUGUUCAAAAUACUGUCGAUCUCUUCUUUGCCUUGCGCAUCACCAUCAUAACUCUGAAGGUCCAGCAACACCAACAGAGGAUUGAGCAUCA

The binders below were run against T1, UNK ZnF1-3 (assay: nsRBNS (natural sequence RNA bind-n-seq); RBNS binding buffer (assumed for nsRBNS): 25 mM Tris pH 7.5, 150 mM KCl, 3 mM MgCl2, 0.01% Triton X-100, 500 ug/ml BSA, 20 U/ml SUPERase-In, 4 C; UNK is unkempt and MSI1 is Musashi-1; names of the RNAs are library labels; protein concentration not given here; high values mean tight binding).

| Binder | binding signal [enrichment R] |
| --- | --- |
| B1 | 0.939 |
| B2 | 1.04 |
| B3 | 1.44 |
| B4 | 2.26 |
| B5 | 0.406 |
| B6 | 0.85 |
| B7 | 0.758 |
| B8 | 1.48 |
| B9 | 1.13 |
| B10 | 1.02 |
| B11 | 3.03 |
| B12 | 0.473 |
| B13 | 0.75 |
| B14 | 0.997 |
